# Hits are enriched below; roughly 1.6% of the tested compounds scored in any of these assays.
# C8 TRAIL sens: viability loss with TRAIL in NB7+C8 cells, primary screen, TRAIL sensitizer project, cell-based, ATPlite luminescence | inhibition (viability loss, TRAIL sensitization), % at 10 µM | actives 1% (n = 360,000);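 active = compounds causing at least 50% loss of cell viability in the single-dose screen, relative to plate controls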
# Platelet DG rel: inhibitors of platelet dense granule secretion, primary screen, cell-based, MLPCN, human platelets | inhibition, %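 (compounds screened at 7.5 µM in platelet-rich plasma)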 | AID 1663, 2009 | human platelet-rich plasma, SFLLRN dense granule ATP release, luminescence | actives 0.22% (n = 300,000);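 active = mean replicate score, as percent of positive control, at or above 50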
# PPC-1+TRAIL kill: compounds killing PPC-1 cancer cells with TRAIL present, primary screen, TRAIL potentiator project, ATPLite luminescence, uHTS; actives 0.41% (n = 220,000); PPC-1 cells + TRAIL, ATPLite viability luminescence; cell killing (% activity), % at 4 µM or 5 µM; AID 1443, 2008;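 active = cell killing above 50% in the first pass at 4 µM, then a duplicate retest at 5 µM averaging 50% or more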;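 also: plate controls were cells with TRAIL plus DMSO for no effect and medium-only wells lacking cells for full effect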
# STAT1 inh: STAT1 signaling inhibitors, primary screen, cell-based, HTS, luciferase reporter | NIH 3T3 STAT1-luciferase reporter, IFN-gamma, luminescence | inhibition, % at 5.5 µM | actives 0.35% (n = 200,000);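 active = inhibition above a set limit, the mean inhibition across all tested compounds plus 3 SD, cut at about 34% in these data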;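 also: 0% = IFN-gamma with DMSO and 100% = IFN-gamma with 300 µM nifuroxazide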
# STAT3 inh: IL-6 driven STAT3 reporter inhibitors, primary screen, U3A cells, luciferase, luminescence, MLSCN library; inhibition, % at 5.5 µM; actives 0.89% (n = 190,000); IL-6 STAT3-luciferase reporter; host cell line lacks STAT1;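 active = inhibition above the mean inhibition across all screened compounds plus 3 SD, cut at about 44% in these data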;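 also: 0% = DMSO only wells and 100% = 100 µM nifuroxazide control wells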
# * = called active by the depositor; ? = inconclusive; . = no result given.
SMILES,C8 TRAIL sens,Platelet DG rel,PPC-1+TRAIL kill,STAT1 inh,STAT3 inh
N/C(=N\OC(=O)COc1ccc(Cl)cc1Cl)c1ccccn1,54*,8,41,25,30
CCOC(=O)N1CCC(Nc2c(-c3ccc(C)c(C)c3)c(=O)c2=O)CC1,58*,5,-2,2,-7
Nc1ncnc2c1ncn2[C@@H]1O[C@H](CNS(=O)(=O)c2cc(S(=O)(=O)c3ccccc3)cs2)[C@@H](O)[C@H]1O,-16,.,.,.,.
COc1cc(NC(=O)c2ccccc2)c(OC)cc1NC(=O)CSc1[nH]c(=O)cc(C)c1C#N,16,71*,.,.,.
C#CCSc1nnc(-c2c[nH]c3ccccc23)n1C,-4,22,14,0,3
CCc1ccc(-c2cc(C(=O)N/N=C/c3c[nH]c4ccccc34)[nH]n2)cc1,60*,-13,31,6,32
CCOC(=O)c1c2c(n(Cc3ccccc3)c1C)C(=O)C(=O)c1ccccc1-2,93*,.,.,.,.
O=C(O)Cn1nncc1-c1ccc(C(F)(F)F)cc1,12,.,.,.,.
Cc1ccc(-c2cnc(-c3ccccc3C(=O)O)o2)cc1,6,-6,.,.,.
COC(=O)[C@@H]1Cc2c([nH]c3ccccc23)C(C)(C)N1C(=O)CCl,96*,4,.,.,.
C/C(=N\NC(=O)c1ccn(C)n1)c1cccc(NC(=O)c2ccc(C)s2)c1,58*,8,46,-13,-3
COc1cccc2c1CCc1c-2nc2ccccc2c1C(=O)O,68*,-2,.,.,.
Cc1c(-c2ccc(Br)cc2)nc2ccccn12,16,-2,20,-53,-14
CC[C@H](C)[C@@H]1OC(=O)[C@@H](C)[C@@H](CC)NC(=O)[C@H](C)N(C)C(=O)C(C)(C)C(=O)C(C)NC(=O)[C@H](Cc2ccccc2)N(C)C(=O)[C@H](C(C)C)N(C)C(=O)CNC(=O)[C@H](CC(C)C)N(C)C(=O)CNC1=O (some centres undefined),60*,.,.,.,.
CC(C)c1ccc(-c2nnc(N)s2)cc1,58*,-2,58*,-37,8
CS(=O)(=O)c1ncc(Cl)c(C(=O)Nc2ccc(OC(F)F)cc2)n1,72*,17,.,.,.
CN1CCN(c2ccc(-c3cccc(NC(=O)COc4ccc(Cl)cc4Cl)c3)nn2)CC1,67*,-9,.,.,.
O=[N+]([O-])c1ccc(N=Nc2c(O)[nH]c3ccc(F)cc23)cc1,54*,19,.,.,.
Nc1nc2c(Cl)cc(Cl)cc2s1,-12,-2,-17,-18,14
COCCn1c(=S)[nH]c2sc3c(c2c1=O)CCC(C)C3 (centres undefined),17,-10,.,.,.
CCOC(=O)C1=NOC2(C1)C(=O)Nc1ccc(OC)cc12 (centres undefined),-1,.,.,.,.
O=C1/C(=C\c2ccc(O)c(O)c2)SC(=S)N1Cc1ccccc1,46,-11,.,.,.
CCN(C(=O)c1cc2c(=O)[nH]c3ccc(C)cc3c2s1)c1ccc(F)cc1,-1,3,0,.,.
O=C(NCCc1cccs1)Nc1ccc2nc([C@@H]3O[C@H](CO)[C@@H](O)[C@H]3O)[nH]c2c1,-7,.,.,.,.
Cc1ccc(C(=O)NCCn2c(N)c(C#N)c3nc4ccccc4nc32)cc1,-8,7,73*,-3,24
SMILES,C8 TRAIL sens,Platelet DG rel,PPC-1+TRAIL kill,STAT1 inh,STAT3 inh
O=C1NC[C@@H](CCCCN2C[C@H](Cc3ccc(O)cc3)N(CCC3CCCCC3)C(=O)C2=O)N(CC2CCCCC2)C1=O,-4,.,.,.,.
CC(C)(C)OC(=O)NCc1ccc(CNC(=O)c2[nH]cnc2C(=O)Nc2ccccc2F)cc1,56*,.,.,.,.
CC(C)C(=O)Nc1cccc(-c2nc3ccccc3c(=O)o2)c1,19,-3,35,14,20
O=S1(=O)N[C@H](Cc2ccccc2)COc2cc(N3CC[C@H](O)C3)ccc21,13,.,.,.,.
CCc1ccc2oc(-c3cc(N)ccc3Cl)nc2c1,47*,3,43,-32,-19
COc1ccc(N(C(=O)CCl)C(C(=O)NC2CCCCC2)c2cccnc2)cc1 (centres undefined),94*,-10,22,30,13
O=C(N/N=C/c1cc(Br)ccc1O)c1ccccc1Cl,56*,5,43,-4,2
C=C[C@@]1(C)CC(=O)[C@]2(O)[C@@]3(C)[C@@H](O)CCC(C)(C)[C@@H]3[C@H](OC(C)=O)[C@H](O)[C@@]2(C)O1,9,?,.,.,.
COc1ccccc1N(C)C(=O)c1cc(S(=O)(=O)N2CCCC2)cn1C,7,28,.,.,.
O=C(N/N=C/c1ccc(Br)s1)c1ccccn1,52*,11,34,-41,9
CCCCNC(=O)C1(C)CCN1C(=O)Cc1cccc2ccccc12 (centres undefined),-4,.,.,.,.
CC(C)(C)NC(=O)C(c1ccncc1)n1c(-c2ccc(C(F)(F)F)cc2)nc2ccccc21 (centres undefined),79*,.,.,.,.
CCC(C)c1ccc2oc(-c3ccc(NC(=O)Cn4cnc5c(=O)n(C)c(=O)n(C)c54)cc3)nc2c1 (centres undefined),80*,2,15,-17,13
CCOC(=O)C1=CCC(c2ccccc2C(F)(F)F)N(S(=O)(=O)c2ccc(C)cc2)C1 (centres undefined),2,.,.,.,.
O=C(c1ccncc1)N(Cc1cc2ccccc2[nH]c1=O)C1CCCCC1,76*,0,12,6,8
O=C(NC(NNc1ccc([N+](=O)[O-])cc1)(C(F)(F)F)C(F)(F)F)c1ccccc1Cl,-15,1,3,10,8
Cc1csc(NC(=O)CSc2nc3[nH]c(=O)cc(O)c3s2)n1,58*,.,.,.,.
COc1ccc(OC)c(NC(=O)c2nc3ccccc3s2)c1,-7,6,4,-26,-10
CCOc1cc(S(=O)(=O)NCc2cccs2)ccc1Cl,13,-1,30,4,7
Cc1ccc([N+](=O)[O-])cc1N=Nc1c(-c2ccc([N+](=O)[O-])cc2)[nH]n(C(N)=S)c1=O,50*,2,35,35*,46*
O=C(Oc1ccc2ccccc2c1)c1ccco1,-2,-2,12,-8,3
Cn1c(NCc2ccc(Cl)cc2)nc2ccccc21,31,9,23,-39,8
CC(=O)n1cc(N(C(=O)CCl)c2ccc([N+](=O)[O-])cc2)c2ccccc21,72*,11,8,.,.
O=[N+]([O-])c1ccccc1OCc1nc(-c2cccs2)no1,4,5,18,-87,-2
CCc1nc2c(OCc3ccccc3C)cccn2c1N(C)C(=O)C1CC1,-9,.,.,.,.
SMILES,C8 TRAIL sens,Platelet DG rel,PPC-1+TRAIL kill,STAT1 inh,STAT3 inh
CC1(C(=O)N/N=C/c2c(F)c(F)c(F)c(F)c2F)CC1(Cl)Cl (centres undefined),77*,-1,.,.,.
S=C1Cc2ccccc2N1,60*,-2,22,.,.
CCOc1ccc2nc3cc(N=Nc4ccc(N)nc4N)ccc3c(N)c2c1,79*,.,.,.,.
O=C(CN1CCN(c2ccccc2)CC1)N1N=CCC1c1ccccc1 (centres undefined),-6,78*,10,-1,-8
O=C(CSC1=NCCS1)Nc1ccc(F)cc1,40,-9,-25,2,13
COc1ccc(N2CCN(C(=O)COC(=O)CNC(=O)c3cccc(OC(F)F)c3)CC2)cc1,0,.,.,.,.
Cc1ccc(O)c(N/C=C/C(=O)c2ccc(F)cc2)c1,60*,6,.,.,.
